# Measurements: PubChem BioAssay (Tox21)
# Unmarked numbers belong to inactive results. Records with an inconclusive call do not appear. Entries that show only a call come without a potency. Active and inactive are the calls of the source. Unless noted, calls follow the shape of the full dose curve.
# Assays:
# [1] = Nuclear factor erythroid 2-related factor 2/antioxidant responsive element (Nrf2/ARE) small molecule agonists: qHTS cell viability counter screen in human keratinocytes (AID 1919968; active = well fitted curve in the direction sought with a large enough effect in the repeat runs; an effect the other way counts as inactive or inconclusive; also: nearly all actives have a fitted effect of over 55% in size; also: potency is read from the fitted curve at half-maximal effect)
# Procedure, shortened: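 HaCaT ARE reporter line, 1,500 cells/well; 5 h settle, 37 C/5% CO2; cpd in DMSO pinned; 23 h exposure; CellTiter-Fluor, 1 h; fluorescence.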
# [2] = Nuclear factor erythroid 2-related factor 2/antioxidant responsive element (Nrf2/ARE) small molecule agonists: luciferase reporter gene qHTS assay in human keratinocytes (AID 1919969); also: nearly all actives have a fitted effect of over 35% in size; also: potency is read from the fitted curve at half-maximal effect
# [3] = target: Gonadotropin-releasing hormone receptor (Homo sapiens) (UniProt P30968); test: Human gonadotropin-releasing hormone receptor (GnRHR) small molecule agonists, calcium flux assay in GnRHR-HEK293 cells (AID 1920063); also: nearly all actives have a fitted effect of over 35% in size; also: potency is read from the fitted curve at half-maximal effect
# Procedure, shortened: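 GnRHR-HEK293, 1500 cells/well, 18 h 37 C/5% CO2; Ca dye 1 h 37 C; cpd pinned (DMSO), agonist mode; kinetic FL 480/540, 3 min, 1 s reads; 15 conc, n=3.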
# [4] = target: KiSS-1 receptor (Homo sapiens) (UniProt Q969F8); test: Human kisspeptin (KISS1R) small molecule agonists, calcium flux assay in KISS1R-HEK293 cells (AID 1920064; active = well fitted curve in the direction sought with a large enough effect in the repeat runs; an effect the other way counts as inactive or inconclusive)
# Procedure, shortened: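 Stable human KISS1R HEK293 line; 18 h plating, 37 C/5% CO2; calcium dye 1 h 37 C; compound pin transfer; kinetic fluorescence Ex/Em 480/540, 3 min.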
# [5] = G protein-coupled receptor (GPCR) small molecule agonists, calcium flux assay: HEK293 wild type cell line counter screen (AID 1920065)
# Procedure, shortened: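 Kinetic fluorescence at Ex/Em 480/540, recorded every second over 3 min, served as the read-out after compound addition. Each compound was tested at 15 concentrations in triplicate on cells pre-loaded with calcium dye for 1 h.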
# [6] = p53 small molecule agonists, cell-based qHTS assay with human liver microsomes: qHTS cell viability counter screen (AID 1963579); also: nearly all actives have a fitted effect of over 45% in size; also: potency is read from the fitted curve at half-maximal effect
# Procedure, shortened: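 p53RE-bla cells (4,000/well) were pre-incubated 5 h at 37 C, then given compounds in DMSO plus human liver microsomes (0.5 mg/mL final) and NADPH (0.5 mg/mL final) for 16 h at 37 C. Viability was read by CellTiter-Glo luminescence.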
# [7] = p53 small molecule agonists, cell-based qHTS assay with rat liver microsomes: qHTS cell viability counter screen (AID 1963580); also: nearly all actives have a fitted effect of over 45% in size; also: potency is read from the fitted curve at half-maximal effect
# Procedure, shortened: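 HCT-116 p53RE-bla, 4,000 cells/well, 5 h pre-incubation; cpd + rat liver microsomes 0.5 mg/mL + NADPH 0.5 mg/mL (final); 16 h, 37 C; CellTiter-Glo, 30 min RT; luminescence.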
# [8] = p53 small molecule agonists, cell-based qHTS assay: qHTS cell viability counter screen (AID 1963581); also: nearly all actives have a fitted effect of over 45% in size; also: potency is read from the fitted curve at half-maximal effect
# Procedure, shortened: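 HCT-116 p53RE-bla cells, 4,000/well, plated 5 h before compound pin transfer; 16 h at 37 C; bla substrate 2 h RT; then CellTiter-Glo, 30 min RT, luminescence.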
# [9] = cAMP Responsive Elements (CRE) small molecule agonists, cell-based qHTS assay (AID 1963590)
# Procedure, shortened: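 HEK 293T CRE-bla, 2,000 cells/well, 18 h preincubation 37 C/5% CO2; cpds (DMSO) pinned, 3 h; LiveBLAzer B/G FRET substrate, 2 h RT.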
# [10] = cAMP Responsive Elements (CRE) small molecule antagonists, cell-based qHTS assay (AID 1963591; active = well fitted inhibition curve with a large enough effect in the signal ratio in the repeat runs, not every such curve was filed as active; the % refers to the signal ratio)
# Procedure, shortened: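 Beta-lactamase reporter read by FRET substrate (LiveBLAzer B/G) after 2 h at room temperature. CRE-bla HEK293T cells had received compound plus 0.25 uM (final) NKH477 for 3 h at 37 °C.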
# [11] = target: Beta-2 adrenergic receptor (Homo sapiens) (UniProt P07550); test: Adrenergic beta2 receptor (ADRB2) small molecule antagonists, cell-based qHTS assay (AID 1963592); also: series mostly up to about 92 µM; nearly all actives have a fitted effect of over 50% in size
# Procedure, shortened: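 Cells (CHO, stable ADRB2 overexpression) incubated 18-20hr at 37C; compounds added from DMSO; agonist mix (1nM isoproterenol, 100uM IBMX, 25uM Ro-20-1724) added; 0.5hr RT; d2-cAMP and anti-cAMP-cryptate added; 1hr RT; 665/615 nm read.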
# [12] = target: Beta-2 adrenergic receptor (Homo sapiens) (UniProt P07550); test: Adrenergic beta2 receptor (ADRB2) small molecule agonists, cell-based qHTS assay (AID 1963593);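 also: CHO cells stably overexpressing human ADRB2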
# Procedure, shortened: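 CHO cells stably over-expressing ADRB2 were plated overnight at 37C, then dosed with compounds plus a stimulation mix containing 100uM IBMX and 25uM Ro-20-1724 for 0.5hr at room temperature. cAMP was measured by HTRF competition, 1hr.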
# [13] = target: D(2) dopamine receptor (Homo sapiens) (UniProt P14416); test: Dopamine D2 receptor (DRD2) small molecule agonists, cell-based qHTS assay (AID 1963594); also: nearly all actives have a fitted effect of over 35% in size
# Procedure, shortened: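 cAMP accumulation in DRD2-HEK293 cells measured by HTRF after 1 h detection; compounds added 10 min before NKH477 (200nM […]) forskolin-analogue stimulation, 30 min at room temperature, with Ro20-1724 present at 0.1 mM final.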
# [14] = target: D(2) dopamine receptor (Homo sapiens) (UniProt P14416); test: Dopamine D2 receptor (DRD2) small molecule antagonists, cell-based qHTS assay (AID 1963595; active = well fitted inhibition curve with a large enough effect in the signal ratio in the repeat runs, with a control signal flat; the % refers to the signal ratio)
# Procedure, shortened: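 Stable D2 receptor HEK293 line, 24 h after seeding. Compound preincubated 10 min, then quinpirole (12 nM) with forskolin analogue NKH477 (200 nM), 30 min, room temperature. Detection by time-resolved FRET of cAMP.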
# [15] = target: 5-hydroxytryptamine receptor 2A (Homo sapiens) (UniProt P28223); test: 5-hydroxytryptamine receptor 2A (HTR2A) small molecule agonists, cell-based qHTS assay (AID 1963587); also: nearly all actives have a fitted effect of over 30% in size
# Procedure, shortened: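 Kinetic calcium-flux fluorescence (2 min, 1 sec intervals) after compound addition in agonist mode. HTR2A-CHO cells were cultured 18 h, then dye-loaded 1 h at 37 C.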
# [16] = target: Muscarinic acetylcholine receptor M1 (Homo sapiens) (UniProt P11229); test: Cholinergic receptor muscarinic 1 (CHRM1) small molecule antagonists, cell-based qHTS assay (AID 1963588); also: nearly all actives have a fitted effect of over 40% in size
# Procedure, shortened: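 CHRM1-CHO calcium-flux assay, antagonist mode. Cells were seeded 18 h, dye-loaded 1 h at 37 C and given compound for 5 min at RT, then acetylcholine was added at 50nM. FDSS fluorescence was read 3 min; 15 concentrations, three runs.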
# [17] = target: Muscarinic acetylcholine receptor M1 (Homo sapiens) (UniProt P11229); test: Cholinergic receptor muscarinic 1 (CHRM1) small molecule agonists, cell-based qHTS assay (AID 1963589); also: nearly all actives have a fitted effect of over 35% in size
# Procedure, shortened: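 Human M1 in stable CHO line; 18 h plating, 1 h dye load 37 C; cpd added (agonist mode); Ca2+ fluorescence kinetic read, 1 s intervals; 15 conc, 3 runs.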
# [18] = target: 5-hydroxytryptamine receptor 2A (Homo sapiens) (UniProt P28223); test: 5-hydroxytryptamine receptor 2A (HTR2A) small molecule antagonists, cell-based qHTS assay (AID 1963586); also: nearly all actives have a fitted effect of over 45% in size
# Procedure, shortened: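 Antagonist-mode intracellular calcium assay: DOI (4 nM) added after 5 min compound pre-incubation at room temperature to dye-loaded HTR2A-CHO cells. Fluorescence followed for 3 min, sampled every second.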
# Beta-2 adrenergic receptor (Homo sapiens), sequence (P07550 whole entry, looked up): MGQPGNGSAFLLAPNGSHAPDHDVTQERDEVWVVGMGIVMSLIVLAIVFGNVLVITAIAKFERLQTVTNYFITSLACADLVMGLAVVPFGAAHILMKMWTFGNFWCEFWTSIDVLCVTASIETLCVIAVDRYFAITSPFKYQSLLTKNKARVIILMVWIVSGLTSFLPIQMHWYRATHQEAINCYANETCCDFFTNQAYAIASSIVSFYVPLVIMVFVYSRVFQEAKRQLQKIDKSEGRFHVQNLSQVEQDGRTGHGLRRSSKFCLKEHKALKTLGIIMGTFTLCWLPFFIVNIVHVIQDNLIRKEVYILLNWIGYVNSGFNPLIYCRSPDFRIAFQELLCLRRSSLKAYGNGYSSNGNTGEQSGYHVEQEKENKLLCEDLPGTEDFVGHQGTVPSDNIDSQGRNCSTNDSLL
# D(2) dopamine receptor (Homo sapiens), sequence (P14416 whole entry, looked up): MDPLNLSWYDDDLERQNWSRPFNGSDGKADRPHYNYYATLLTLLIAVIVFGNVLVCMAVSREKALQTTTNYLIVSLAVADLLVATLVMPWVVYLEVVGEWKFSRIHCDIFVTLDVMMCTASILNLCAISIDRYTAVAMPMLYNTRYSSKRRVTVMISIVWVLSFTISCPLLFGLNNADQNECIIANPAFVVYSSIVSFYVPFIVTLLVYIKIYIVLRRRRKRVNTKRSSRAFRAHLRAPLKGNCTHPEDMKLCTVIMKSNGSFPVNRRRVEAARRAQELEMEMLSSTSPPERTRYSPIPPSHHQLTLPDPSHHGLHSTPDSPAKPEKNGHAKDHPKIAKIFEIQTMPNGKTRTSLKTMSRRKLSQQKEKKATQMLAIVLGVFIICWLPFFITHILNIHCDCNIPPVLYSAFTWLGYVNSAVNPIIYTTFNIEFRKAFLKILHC
# Muscarinic acetylcholine receptor M1 (Homo sapiens), sequence (P11229 whole entry, looked up): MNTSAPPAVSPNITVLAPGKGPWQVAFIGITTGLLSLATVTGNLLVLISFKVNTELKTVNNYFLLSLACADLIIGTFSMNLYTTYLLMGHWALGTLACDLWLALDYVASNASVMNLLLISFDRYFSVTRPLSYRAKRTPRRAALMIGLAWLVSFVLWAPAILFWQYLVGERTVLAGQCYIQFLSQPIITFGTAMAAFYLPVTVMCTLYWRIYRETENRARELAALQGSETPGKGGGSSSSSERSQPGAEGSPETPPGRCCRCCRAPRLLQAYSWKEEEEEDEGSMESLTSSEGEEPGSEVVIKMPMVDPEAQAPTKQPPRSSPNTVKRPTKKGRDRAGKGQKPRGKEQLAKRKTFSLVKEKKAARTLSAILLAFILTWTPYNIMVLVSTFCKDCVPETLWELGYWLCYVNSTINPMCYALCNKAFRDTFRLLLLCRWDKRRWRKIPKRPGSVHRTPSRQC
# 5-hydroxytryptamine receptor 2A (Homo sapiens), sequence (P28223 whole entry, looked up): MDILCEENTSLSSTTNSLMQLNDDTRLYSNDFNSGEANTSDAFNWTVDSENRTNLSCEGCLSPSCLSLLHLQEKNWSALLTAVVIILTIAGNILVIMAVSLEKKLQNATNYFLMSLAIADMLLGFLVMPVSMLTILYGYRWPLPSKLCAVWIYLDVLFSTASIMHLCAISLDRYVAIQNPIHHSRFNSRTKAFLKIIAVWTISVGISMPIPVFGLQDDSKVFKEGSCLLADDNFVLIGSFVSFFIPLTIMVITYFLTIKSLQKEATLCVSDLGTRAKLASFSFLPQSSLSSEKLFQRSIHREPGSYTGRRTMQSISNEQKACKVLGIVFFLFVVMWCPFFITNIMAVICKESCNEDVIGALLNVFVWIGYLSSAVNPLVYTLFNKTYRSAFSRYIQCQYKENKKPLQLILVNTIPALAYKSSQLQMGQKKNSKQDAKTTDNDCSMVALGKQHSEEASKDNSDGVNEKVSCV
# Gonadotropin-releasing hormone receptor (Homo sapiens), sequence (P30968 whole entry, looked up): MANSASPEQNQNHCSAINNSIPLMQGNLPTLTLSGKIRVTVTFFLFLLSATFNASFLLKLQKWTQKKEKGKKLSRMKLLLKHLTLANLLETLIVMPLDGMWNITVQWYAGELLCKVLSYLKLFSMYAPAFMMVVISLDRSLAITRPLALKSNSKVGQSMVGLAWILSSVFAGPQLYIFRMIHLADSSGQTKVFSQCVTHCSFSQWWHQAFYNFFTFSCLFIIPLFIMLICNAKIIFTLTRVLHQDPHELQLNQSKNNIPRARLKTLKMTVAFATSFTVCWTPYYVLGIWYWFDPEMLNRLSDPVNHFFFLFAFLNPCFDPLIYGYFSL
# KiSS-1 receptor (Homo sapiens), sequence (Q969F8 whole entry, looked up): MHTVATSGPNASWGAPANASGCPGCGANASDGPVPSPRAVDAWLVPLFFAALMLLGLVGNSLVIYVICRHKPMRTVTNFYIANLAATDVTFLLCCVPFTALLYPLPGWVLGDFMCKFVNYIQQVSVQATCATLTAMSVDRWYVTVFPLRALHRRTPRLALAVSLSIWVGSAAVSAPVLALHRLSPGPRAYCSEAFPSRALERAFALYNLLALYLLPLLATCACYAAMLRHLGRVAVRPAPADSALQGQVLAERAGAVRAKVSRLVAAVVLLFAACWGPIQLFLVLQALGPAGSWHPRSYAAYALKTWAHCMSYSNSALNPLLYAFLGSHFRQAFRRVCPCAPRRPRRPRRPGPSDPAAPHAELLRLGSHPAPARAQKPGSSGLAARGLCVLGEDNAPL
Compound,Potency [1],Potency [2],Potency [3],Potency [4],Potency [5],Potency [6],Potency [7],Potency [8],Potency [9],Potency [10],Potency [11],Potency [12],Potency [13],Potency [14],Potency [15],Potency [16],Potency [17],Potency [18]
CCC1(C)CC(=O)NC1=O (stereo not drawn),inactive,inactive,inactive,inactive,inactive,inactive,inactive,inactive,inactive,inactive,inactive,inactive,inactive,inactive,,,,
CC1=Nc2ccc3ccccc3c2C1(C)C,inactive,68.6 µM (active),38.9 µM (active),inactive,inactive,inactive,inactive,inactive,,,,,inactive,inactive,inactive,inactive,,
COC1CCC=CO1 (stereo not drawn),inactive,inactive,inactive,inactive,inactive,inactive,inactive,inactive,inactive,inactive,inactive,,,inactive,inactive,inactive,inactive,
C=Cc1ccc(C=C)cc1,inactive,inactive,inactive,inactive,inactive,inactive,inactive,inactive,inactive,inactive,inactive,,inactive,inactive,inactive,inactive,inactive,
C/C=C1\C(=O)C[C@H]2[C@@H]3CCC4=CC(=O)CC[C@]4(C)[C@H]3CC[C@]12C,inactive,2.13 µM (active),inactive,inactive,inactive,inactive,inactive,inactive,,,,,inactive,inactive,inactive,inactive,inactive,
Cc1c(Cl)cccc1Cl,inactive,inactive,inactive,inactive,inactive,inactive,inactive,inactive,inactive,inactive,inactive,inactive,inactive,inactive,inactive,inactive,inactive,
Cn1cnc2c(=O)[nH]c(N)nc21,inactive,inactive,inactive,inactive,inactive,inactive,inactive,inactive,inactive,inactive,inactive,inactive,,inactive,inactive,,inactive,
N=C1N=C(N)c2cc3ccccc3cc21,24.3 µM (active),21.7 µM (active),inactive,inactive,inactive,45.8 µM (active),45.8 µM (active),23.6 µM (active),,,,,,,,,inactive,
O=C(O)CC(=O)C(=O)O,inactive,inactive,inactive,inactive,inactive,inactive,,inactive,,inactive,inactive,,,inactive,,,inactive,inactive
O=C(O)CNC(=O)CNC(=O)CNC(=O)CSC(=O)c1ccccc1,inactive,inactive,inactive,inactive,inactive,inactive,inactive,,inactive,inactive,inactive,inactive,inactive,inactive,inactive,inactive,inactive,
CCCC1CCC(=O)CC1,inactive,inactive,inactive,inactive,inactive,inactive,,inactive,inactive,inactive,inactive,inactive,inactive,inactive,inactive,,inactive,inactive
CCOC(=O)C1=NN(c2ccccc2)C(=O)C1,inactive,inactive,inactive,inactive,inactive,inactive,inactive,,inactive,inactive,inactive,,inactive,inactive,inactive,,,inactive
CNC(=O)C(c1ccccc1)c1ccccc1,inactive,inactive,inactive,inactive,inactive,inactive,,inactive,inactive,inactive,inactive,,inactive,inactive,inactive,,,inactive
